# Most compounds without a hit are left out; they make up all but 8% or so of the library.
# FMDV inh – blocks foot and mouth disease virus; actives 1.2% (n = 410,000); Potency, µM (top dose mostly 57.9 µM), for inactives: at the top dose activity change, negative = inhibition, usual class: inhibitors; FMDV antiviral cell-based qHTS; calls by dose curve; tested in HEK293T cells; also: read-out not given here; potency is read from the fitted curve at half-maximal effect; % is scaled to controls: 0 for no effect and ±100 for the full control effect; nearly all actives have a fitted effect of over 45% in size
# HCV inh – blocks hepatitis C virus | Huh7.5.1 HCVcc-Cre infection, luciferase reporter, 44 h | AID 651820 | actives 3.4% (n = 340,000) | Potency, µM (titrated, usually from 41.8 µM), inactives show at the highest dose activity change, negative = inhibition, most hits filed as inhibitors; active = well fitted inhibition curve with a large enough effect; inconclusive = small, poorly fitted or top-dose-only effect, or another doubt; inactive = no such curve, though single readings can be large or run the other way; also: potency is read from the fitted curve at half-maximal effect; % is scaled to controls: 0 for no effect and ±100 for the full control effect
#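 Cells (1,000/well) were plated 4 h before compound, then infected with HCVcc-Cre virus (~0.5 moi). After 44 h further culture, infection was read as luciferase luminescence following a 15 min substrate incubation at room temperature.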
# MARV entry inh – Marburg virus entry inhibition | actives 1.8% (n = 300,000) | AID 540276 | Marburg virus pseudotyped entry inhibition, cell reporter | Potency, µM (highest dose often 37.8 µM), for inactives: at the top dose activity change, negative = inhibition, most hits filed as inhibitors; calls by dose curve; tested in HEK293 cells; also: potency is read from the fitted curve at half-maximal effect; % is scaled to controls: 0 for no effect and ±100 for the full control effect
# Lassa entry inh – inhibitors of Lassa virus binding or cell entry. Lassa virus pseudotype entry inhibition, cell reporter. Potency, µM (series often up to 37.9 µM), inactives show at the top dose activity change, negative = inhibition, most hits filed as inhibitors. actives 1.2% (n = 300,000). AID 540256; calls by dose curve; tested in HEK293 cells; also: potency is read from the fitted curve at half-maximal effect; % is scaled to controls: 0 for no effect and ±100 for the full control effect; nearly all actives have a fitted effect of over 50% in size
# HCMV inh – human cytomegalovirus inhibition | HFF cells, HCMV-luciferase reporter, 72 h; active compounds read low | activity change, negative = inhibition, % at 57.5 µM | actives 4.5% (n = 410,000) | AID 1259415; in the data active = activity change below about -60%; inconclusive = no clear call, values can overlap the other calls; inactive = above about -39%; also: % is scaled to controls: 0 for no effect and ±100 for the full control effect
#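 Screen run at 2 compound doses on HFFs infected with reporter HCMV, MOI 1 PFU/cell. Luciferase activity from cell lysates at 72 h post infection gave inhibition relative to buffer-only and Salinomycin wells.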
# SARS PLP yeast – SARS-CoV PLP inhibition in yeast. actives 0.19% (n = 330,000). S. cerevisiae expressing SARS-CoV PLpro, growth rescue. Potency, µM (doses to about 32.9 µM), for the others: at the highest dose activity, positive = growth rescue, actives largely listed as activators; calls by dose curve; also: potency is read from the fitted curve at half-maximal effect; 0% is about no effect; nearly all actives have a fitted effect of over 55% in size
# The depositor's hits bear a star; ? = inconclusive; / = no result given; [ ] = another dose, or the depositor's remark.
SMILES,FMDV inh,HCV inh,MARV entry inh,Lassa entry inh,HCMV inh,SARS PLP yeast
CN(N=Cc1ccccc1O)c1ccc2ccccc2n1,0%,/,/,/,51,/
Cc1ccc2oc(NC3=NC4(CCCC4)C4=C(CCCC4=O)N3)nc2c1,0%,/,/,/,48,/
FC(F)(F)c1cnc(N2CCN(C(=S)NCc3ccccc3)CC2)c(Cl)c1,-17%,-27%,13µM*,?,-24,-2%
CCCCCCCCCCCCCCCC(=O)OCC1OC(n2ccc(N)nc2=O)C(O)C1O (centres undefined),-2%,?,2%,-10%,-36,/
CC(C)C(NC(=O)c1ccccn1)c1nnc2n1CCN(Cc1ccc3ccccc3c1)CC2 (centres undefined),-20%,/,/,/,/,/
COC(=O)CC1=C(C(=O)OC)C(c2cccs2)C(C#N)=C(N)O1 (centres undefined),0%,22%,3%[46.1 µM],-3%,-101*,5%
CCn1c(=O)c2cc(C(=O)NCCN3CCOCC3)sc2c2ccccc21,-1%,11µM*,/,/,153,5%
O=[N+]([O-])c1ccc(NNC(=S)Nc2ccccc2)cc1,-1%,11µM*,?,-1%,/,-30%
O=C(NC1CCCC1)c1cc(COc2ccc3ncccc3c2)on1,?,3.5µM*,/,/,/,1%
COc1cc(Nc2cc3[nH]c(-c4ccccc4)cc3cn2)cc(C(F)(F)F)c1,/,/,/,/,-11,/
Cc1cccc(CNc2cc(-c3ccc(C(=O)N(C)C)cc3)ncn2)c1,33%,/,/,/,/,/
O=C(NC(=S)Nc1ccc(CN2CCOCC2)cc1)c1cc2ccccc2o1,9%,-9%,/,/,-70*,0%
CCn1cc(C2=NOC(C(=O)Nc3cccc(C(C)=O)c3)C2)c(C)n1 (centres undefined),?,6.3µM*,-30%,-2%,-64*,12%
COc1cc(OC)cc(C(=O)Nc2ccc3nc4c(c(Nc5ccc(OC)c(OC)c5)c3c2)CCCC4)c1,?,/,2.5µM*,?,-105*,/
Cc1ccc(NC(=O)COc2ccccc2)cc1S(=O)(=O)N1CCCCCC1,28µM*,?,?,?,16,0%
COc1cc2c(cc1OC)C(C)N(C(=O)c1cccc([N+](=O)[O-])c1)CC2 (centres undefined),-22%,-28%,12%[46.1 µM],17%,-74*,-6%
COc1ccc(CCn2c(=O)[nH]c3cc(C(=O)N4CCN(c5ccccc5)CC4)ccc3c2=O)cc1OC,16µM*,?,?,-11%,-20,1%
COc1ccc(Nc2cc(C)nc3nc(C)nn23)cc1Cl,?,2%,/,/,19,-5%
CC1CCN(c2ncnc3ccccc23)CC1,?,11µM*,-1%,0%,-72*,-3%
Cc1ncc2c(c1CNC(=O)/C=C/c1cccs1)CCN(C(=O)c1noc3c1CCCC3)C2,-2%,/,/,/,/,/
COc1ccccc1C(=O)Nc1nnc(SCc2cc(=O)c3ccccc3[nH]2)s1,22µM*,/,/,-29%[46.1 µM],-39,/
COc1cccc(/C=N/NC(=O)c2ccc(=O)n(C)c2)c1O,28%,-16%,?,?,84,?
COc1ccc(NC2=C(NC(C)=O)C(=O)c3ccccc3C2=O)cc1,0%,?,?,?,-67*,3%
COc1cccc(Nc2nccc(-c3cnn4ncccc34)n2)c1,/,/,/,0.56µM*,/,/
COc1ccc(C(=O)COC(=O)C(Cc2c[nH]c3ccccc23)NC(=O)c2ccc(C(C)(C)C)cc2)cc1 (centres undefined),-20%,/,/,1.3µM*,22,/
SMILES,FMDV inh,HCV inh,MARV entry inh,Lassa entry inh,HCMV inh,SARS PLP yeast
CCOc1ccc(C(=O)Nc2c(C)nc(Nc3ccccc3)nc2Nc2ccccc2)cc1OCC,-17%,/,?,-23%[46.1 µM],?,/
COc1ccc2sc(-c3ccccc3OC)c(-c3ccc(OCCN(C)C)cc3)c2c1,-4%,10µM*,/,/,4,3%
COc1cccc(-c2sc3ccccc3c2-c2ccc(OCCN3CCCC3)cc2)c1,?,?,/,/,-21,-4%
CC(C)(CC(=O)NCc1ccc(Cl)cc1Cl)CC1=NS(=O)(=O)c2ccccc2N1,?,/,/,?,-89*,/
Cn1cnc2cnc(Nc3ccc(F)c(Cl)c3)cc21,/,/,/,/,69,/
COc1cccc(CNC(=O)c2cc(S(=O)(=O)N3CCCCC3)cn2C)c1,-12%,/,/,4%[46.1 µM],-2,/
CCOc1cc(N2CCOCC2)c(OCC)cc1NC(=O)Cc1cccc(OC)c1,-11%,-14%,12%[46.1 µM],?,-13,11%
CCCCCOc1ccc(/C=C/C(=O)Nc2sc(C(C)=O)c(C)c2C(=O)OCC)cc1OC,?,/,/,11%[46.1 µM],12,/
CCn1nc(C)c(/C=N/NC(=O)c2ccc3c(c2)c(C)c(C)n3Cc2ccccc2)c1C,?,10µM*,-30%,-29%,-35,-1%
CCOc1ccc(Nc2nc(C)c(NC(=O)c3cccc(OC)c3)c(Nc3ccc(OCC)cc3)n2)cc1,?,/,11µM*,3%[46.1 µM],-12,/
CC(OC(=O)c1ccccc1NS(=O)(=O)c1cccc(N)c1)C(=O)N(C)Cc1ccccc1 (centres undefined),7%,?,?,?,-72*,-10%
Cc1cc(N(CCCl)CCCl)ccc1C=NNC(=O)c1cccnc1,-5%,?,?,?,?,/
Cc1ccc2[nH]c(CSc3nnc(NC(=O)c4ccccc4C)s3)cc(=O)c2c1,?,/,/,2%[46.1 µM],-74*,/
Cc1cc(C)cc(NC(=O)c2cc3c(=O)n(Cc4ccco4)ccc3nc2C)c1,-25%,/,/,19%[46.1 µM],?,/
COc1cccc(-c2nc(SCC(=O)Nc3ccc4c(c3)OCCO4)c(-c3ccc(C)cc3)[nH]2)c1,-14%,/,?,?,-27,/
CCCCOC(=O)c1ccc(NC(=S)NC(=O)c2ccco2)cc1,-9%,26%,?,16µM*,-6,1%
CCCOc1cccc(NC(=O)c2cc(C)oc2C)c1,-7%,10µM*,?,-3%,?,1%
CC(NC(=O)c1cc(COc2ccc3ncccc3c2)on1)c1ccc(F)cc1 (centres undefined),1.8µM*,2.2µM*,/,/,-85*,-1%
Cc1ccc(N2C(=O)c3ccccc3C2Nc2ccc(S(=O)(=O)N3CCCCC3)cc2)nc1 (centres undefined),28%,?,-2%,/,11,-5%
O=[N+]([O-])c1ccc(NC(=S)NCc2ccc(F)cc2)cc1,-6%,?,?,?,-99*,-23%
Cc1ccc(/C=C2\SC(=S)N(CCCC(=O)Nc3ccccn3)C2=O)cc1,?,?,?,2.2µM*,-104*,3%
